SARS PLP yeast – qHTS of Yeast-based Assay for SARS-CoV PLP. hit rate 0.19% among 330,000. AID 485353, 2010. S. cerevisiae expressing SARS-CoV PLpro, growth rescue. Potency, µM (highest dose often 32.9 µM), actives largely listed as activators; calls by dose curve; also: nearly all actives have a fitted effect of over 55% in size
NS1 function inh – qHTS Assay for Inhibitors of Influenza NS1 Protein Function; hit rate 0.4% among 270,000; Potency, µM (series often up to 46.1 µM); calls by dose curve; also: actives are rising curves; nearly all actives have a fitted effect of over 50% in size
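S. cerevisiae expressing influenza A NS1, grown in glucose, washed, then diluted 1:100 into pH 6.0 -URA galactose medium with 23 nl compound. Growth recovery read as OD600; NS1-free strain serves as control.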
Shiga inhibitor – A qHTS for Small Molecule Inhibitors of Shiga Toxin; inhibition, % at 38.7 µM; Vero cells, Shiga toxin protein synthesis inhibition reporter; hit rate 9.2% among 290,000; in the data active = inhibition mostly above about 28%, no sharp cut-off; inactive = mostly below about 43%
Cycloheximide cs – Cycloheximide Counterscreen for Small Molecule Inhibitors of Shiga Toxin. max response, %. hit rate 12% among 300,000. cell reporter, cycloheximide protein synthesis inhibition counterscreen; in the data active = max response mostly above about 13%, no sharp cut-off; inactive = mostly below about 14%; also: read at 38.3 µM for the half of the compounds with a filed dose
TbPYK inhibitor – qHTS of Trypanosoma Brucei Inhibitors; TbPYK enzyme, Kinase-Glo Plus ATP luminescence, 45 min; Potency, µM (top dose mostly 76.8 µM), most hits filed as inhibitors; hit rate 0.12% among 410,000; also: nearly all actives have a fitted effect of over 50% in size
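Glycolytic pyruvate kinase of T. brucei was incubated with substrate, test compound and 130 uM ADP for 45 minutes at room temperature. Luminescent Kinase-Glo Plus signal was measured after 10 minutes.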
LmPK inh – qHTS Assay for Inhibitors of Leishmania Mexicana Pyruvate Kinase (LmPK); hit rate 0.37% among 290,000; AID 1721, 2009; purified LmPK, Kinase-Glo ATP luminescence, 1 h; Potency, µM (highest dose often 57.5 µM), actives largely listed as inhibitors
Target sequence (Q27686 whole entry, looked up): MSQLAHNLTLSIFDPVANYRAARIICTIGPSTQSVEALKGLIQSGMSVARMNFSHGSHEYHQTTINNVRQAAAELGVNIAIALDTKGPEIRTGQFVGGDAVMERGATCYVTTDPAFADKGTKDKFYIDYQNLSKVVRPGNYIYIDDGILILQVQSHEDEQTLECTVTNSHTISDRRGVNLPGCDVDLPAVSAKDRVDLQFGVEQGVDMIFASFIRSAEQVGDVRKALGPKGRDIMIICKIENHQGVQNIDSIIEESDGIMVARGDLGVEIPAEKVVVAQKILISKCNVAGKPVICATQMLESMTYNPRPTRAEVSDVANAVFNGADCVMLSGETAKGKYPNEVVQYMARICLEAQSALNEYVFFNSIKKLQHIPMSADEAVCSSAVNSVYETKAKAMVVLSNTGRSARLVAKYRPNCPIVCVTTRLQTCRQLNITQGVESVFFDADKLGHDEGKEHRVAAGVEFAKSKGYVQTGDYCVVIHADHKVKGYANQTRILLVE
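0.1 nM LmPK, 0.5 mM PEP, 0.1 mM ADP; 50 mM imidazole pH 7.2, 7 mM MgCl2, 50 mM KCl; 1 h RT. Kinase-Glo luminescence readout, normalized to no-enzyme (full inhibition) and uninhibited wells.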
Hits are given with their value; – = inactive; ? = inconclusive; · = no result shown; [ ] = remark or other dose. The sample as a whole holds a higher share of hits than the screen did. Unless noted, calls follow the shape of the dose curve; as a rule, active = well fitted curve in the direction sought with a large enough effect; inconclusive = small, poorly fitted or top-dose-only effect, or another doubt; inactive = no such curve, though single readings can be large; an effect the other way counts as inactive or inconclusive.

SMILES | SARS PLP yeast | NS1 function inh | Shiga inhibitor | Cycloheximide cs | TbPYK inhibitor | LmPK inh
CCOC(=O)C(C)N1N=C(/C=C/c2ccc(C)cc2)CCC1=O (centres undefined) | – | – | – | – | – | –
COc1ccc(-c2cc(C(=O)NCCc3ccc(Cl)cc3)[nH]n2)cc1 | · | · | · | · | – | ·
COc1ccc2oc(C(=O)OCC(=O)NC3CCCC3)c(C)c2c1 | – | – | 71 | 38 | – | –
Clc1ccc(CNC2CCN(Cc3ccccc3)CC2)cc1 | – | – | · | – | – | –
CCOC(=O)[C@@H]1[C@@H]2c3ccccc3-c3ccccc3[C@H]2C[C@H]1O | · | – | · | · | · | ·
COc1cc(Cl)c(C)cc1NC(=O)CSc1nc2c(c(=O)[nH]1)CCCC2 | · | · | · | · | – | ·
CSc1ncc(CN2CCCC(C(=O)c3ccc(C(C)(C)C)cc3)C2)cn1 (centres undefined) | – | – | – | 22 | – | –
Cc1ccc(-c2cc(NC(=O)c3ccccc3[N+](=O)[O-])n[nH]2)cc1 | – | – | 68.0 | 13.2 | – | –
CC(=O)c1ccc(N2CCN(C(=O)C3CCCN(S(=O)(=O)c4cnc[nH]4)C3)CC2)cc1 (centres undefined) | – | – | – | 21.6 | – | –
O=[N+]([O-])c1ccc2nc(-c3ccncc3)[nH]c2c1 | – | – | – | 32.5 | – | –
COc1ccc(NC(=O)NC2CCCCCCC2)cc1 | – | – | 61 | 45 | – | –
CN(C(=O)CSc1nc(-c2ccccc2)cs1)C1CCS(=O)(=O)C1 (centres undefined) | – | – | – | – | – | –
O=C(O)c1ccccc1NS(=O)(=O)c1cccc2cccnc12 | – | – | – | – | – | –
CCc1ccc(C(=O)N/N=C(\C)c2ccncc2)s1 | – | – | 70 | 37 | – | –
Cc1ccc(C(=O)c2oc3ccccc3c2NC(=O)c2cc(-c3ccccc3)on2)cc1 | · | · | · | · | – | ·
CN(Cc1ccccc1)c1ccc(N2C(=O)CCC2=O)cc1[N+](=O)[O-] | – | · | – | – | – | –
c1ccc(-c2noc(CC3CCCCC3)n2)nc1 | – | – | 81.8 | 49.8 | – | –
COc1ccc(OC)c(S(=O)(=O)N2Cc3ccccc3CC2C(=O)Nc2ccc(C)cc2C)c1 (centres undefined) | · | · | · | · | – | ·
COc1ccc(S(=O)(=O)Nc2ccccc2OC)cc1NC(=O)c1cc2ccccc2oc1=O | – | – | 148 | 38 | – | –
COc1ccc(N(CC(=O)Nc2ccc3c(c2)OCCO3)S(=O)(=O)c2c(C)noc2C)cc1 | – | ? | – | 10.8 | – | –
COCC(C)NC(=O)c1cc(-c2ccc(O)cc2)on1 (centres undefined) | ? | – | – | 36 | – | –
CC(Sc1oc(-c2cccs2)nc1S(=O)(=O)c1ccccc1)c1ccccc1 (centres undefined) | · | · | · | · | – | ·
CCOc1cccc(CNc2nnnn2C)c1 | – | – | – | – | – | –
Cc1cc(C)n2nc(C(=O)NCc3ccccc3)cc2n1 | – | – | – | – | – | –
CCn1c(-c2ccco2)n[nH]c1=S | – | – | – | – | ? | –
SMILES | SARS PLP yeast | NS1 function inh | Shiga inhibitor | Cycloheximide cs | TbPYK inhibitor | LmPK inh
CCOc1ccccc1NC(=O)CCCc1ccc(OC)c(C)c1 | – | – | – | – | – | –
CCNC(=S)NNC(=O)c1cc(-c2cccnc2)nc2ccccc12 | – | · | – | – | – | –
O=C(Nc1nc(-c2cccs2)cs1)c1ccco1 | – | – | 91 | 37 | – | –
C=CCNC(=S)Nc1sc2c(c1C#N)CCCC2 | – | – | – | 23 | – | –
Cc1ccc(-c2n[nH]c(=S)n2/N=C\c2ccco2)cc1 | – | – | – | – | ? | –
CCOc1ccc(N=C(/C(C(=O)C(=O)N2CCOCC2)=C(/O)c2ccccc2)c2ccccc2)cc1 | – | – | 61.7 | 46.9 | – | –
O=C(COc1ccc(OCc2ccccc2)cc1)NN=C1CCCC1 | – | · | – | – | – | –
c1ccc(-n2ncc3c(NCc4cccs4)ncnc32)cc1 | – | – | 52 | 51 | – | –
Cc1cc(N2CCCCC2)n2ncc(-c3ccccc3)c2n1 | – | – | – | 59.6 | – | –
c1ccc(C2=NNC(c3ccco3)=Nc3ccccc32)cc1 | – | – | – | 17 | – | –
CC(Cc1ccccc1)NC(=O)NC(C)Cc1ccccc1 (centres undefined) | – | – | 69 | 29 | – | –
COc1ccc(-c2ccc(C(=O)Nc3ccc(Cl)cc3)c3occc23)c(C)c1 | · | · | · | · | – | ·
COc1cccc(NC(=O)COc2ccccc2)c1 | – | – | · | 27.9 | – | –
Cc1nn(CCc2n[nH]c(=S)n2C2CCCCC2)c(C)c1Br | – | – | – | – | 13µM | 7.9µM
COC(=O)C1=C(C)N(C)C(=O)NC1c1cccc2ccccc12 (centres undefined) | – | – | – | – | – | –
O=C(CSc1nccn1-c1ccccc1)c1ccc(Cl)cc1 | – | – | 83 | 30 | – | –
COc1cccc(CC(=O)OC(C)C(=O)Nc2ncc(Cl)cc2Cl)c1 (centres undefined) | – | · | · | · | – | ·
COc1ccc2[nH]c3c(NCCN(C(C)C)C(C)C)ncnc3c2c1 | – | – | – | – | – | –
O=C(CSc1n[nH]c(=O)[nH]c1=O)Nc1ccc2c(c1)C(=O)c1ccccc1C2=O | – | – | 68 | 27 | – | –
Cc1nc2ccccc2n1/N=C/c1ccc([N+](=O)[O-])o1 | · | · | · | · | – | ·
O=C(NC1CCCCC1)C(c1ccccc1F)N(C(=O)c1csnn1)C1CCCC1 (centres undefined) | – | – | – | – | – | –
O=C(Nc1ccc(F)cc1)C1CCN(S(=O)(=O)c2cccc3nonc23)CC1 | – | – | – | – | – | –
COc1ccc(Nc2cc(C)c3c(O)cccc3n2)cc1 | – | – | – | 32 | – | –
O=C(Nc1ccccc1N1CCOCC1)c1cc2c(s1)CCCCC2 | – | · | 53 | 40 | – | –
O=C(CNC(=O)c1ccco1)Nc1ccc(Cl)cc1 | – | – | 34 | 27 | – | –
SMILES | SARS PLP yeast | NS1 function inh | Shiga inhibitor | Cycloheximide cs | TbPYK inhibitor | LmPK inh
COc1ccc(-c2csc(C(O)c3ccccc3)n2)cc1 (centres undefined) | · | · | · | · | – | ·
CN1[C@@H]2CC(OC(=O)[C@@H](CO)c3ccccc3)C[C@@H]1[C@H]1O[C@H]12 (some centres undefined) | · | – | · | · | – | ·
Fc1ccccc1/C=N/N1CCN(Cc2ccccc2Cl)CC1 | – | – | · | 19.1 | – | –
COc1cccc(C(=O)NCC(=O)OCC(=O)c2ccccc2)c1 | – | – | 83 | 29 | – | –
COC(=O)c1ccc(CNC(=O)CSC2=NCCS2)cc1 | – | · | – | – | – | –
O=C(CSc1ncc(-c2ccccc2)n1-c1ccccc1)NCc1ccco1 | – | –[9.22 µM] | – | – | – | –
COc1ccccc1NC(=O)Cn1nc(-c2ccc(Cl)cc2)c2ccccc2c1=O | – | – | – | 15.6 | – | –
Cc1ccc2nc(N(Cc3cccnc3)C(=O)C3CCCCC3)sc2c1 | · | · | · | · | – | ·
